Experimental data: ChEMBL document CHEMBL4296182, “CO-ADD screening of NIH NCI Diversity Set V”
For part of these data: Results with a measured potency or affinity are listed apart.

What was measured:
Staphylococcus aureus = assay: Antibacterial activity against Staphylococcus aureus MRSA ATCC 43300 (CO-ADD:GP_020); MIC in CAMBH media using NBS plates, by Resazurin F(560/590); format: functional; settings: Concentration 20 uM, ASSAY_TEST Inhibition of Bacterial Growth, detection method Resazurin, Fluorescence (ex560/em590), MEDIA CAMHB, plate type 384well, CORNING #3640, time 18 hr
Acinetobacter baumannii = assay: Antibacterial activity against Acinetobacter baumannii ATCC 19606 (CO-ADD:GN_034); MIC in CAMBH media using NBS plates, by Resazurin F(560/590); format: functional; settings: Concentration 20 uM, ASSAY_TEST Inhibition of Bacterial Growth, detection method Resazurin, Fluorescence (ex560/em590), MEDIA CAMHB, plate type 384well, CORNING #3640, time 18 hr
Escherichia coli = assay: Antibacterial activity against Escherichia coli ATCC 25922 (CO-ADD:GN_001); MIC in CAMBH media using NBS plates, by Resazurin F(560/590); format: functional; settings: Concentration 20 uM, ASSAY_TEST Inhibition of Bacterial Growth, detection method Resazurin, Fluorescence (ex560/em590), MEDIA CAMHB, plate type 384well, CORNING #3640, time 18 hr
Klebsiella pneumoniae = settings: Concentration 20 uM; ASSAY_TEST Inhibition of Bacterial Growth; detection method Absorption (OD600); MEDIA CAMHB; plate type 384well; NBS; CORNING #3640; time 18 hr
Candida albicans = settings: 20 µM
Cryptococcus neoformans = settings: Concentration 20 uM; ASSAY_TEST Inhibition of Fungal Growth; detection method Resazurin; Absorption (OD600-OD570); plate type 384well; NBS; CORNING #3640

Compound	Inhibition (Staphylococcus aureus)	Inhibition (Acinetobacter baumannii)	Inhibition (Escherichia coli)	Inhibition (Klebsiella pneumoniae)	Inhibition (Candida albicans)	Inhibition (Cryptococcus neoformans)
O=C1c2cccc3cc([N+](=O)[O-])cc(c23)C(=O)N1CCN1CCCC1 [PINAFIDE]	-1.04%	10.65%	-8.19%	5.33%	0.21%	-7.33%
CCOc1ccc(NC(=O)c2cc3ccccc3cc2O)cc1	-0.31%	-4.15%	-2.29%	2.5%	7.38%	-4.09%
NC(=O)c1ccc2c(c1)S(=O)(=O)c1ccccc1C2=O	12.96%	-8.12%	-3.77%	24.13%	1.19%	-8.66%
O=C1c2ccccc2C(O)(c2ccccc2)N1c1ccncc1 (centres undefined)	8.72%	-12.43%	4.92%	13.13%	2.44%	-3.79%
c1ccc2[nH]c(CCCCCc3nc4ccccc4[nH]3)nc2c1	5.94%	0.02%	-19.74%	9.39%	4.8%	17.08%
NC(=O)CCC(C(=O)O)N1C(=O)c2ccc(O)cc2C1=O (centres undefined)	8.42%	13.26%	-2.7%	12.88%	4.99%	-2.28%
O=C(NCc1ccco1)Nc1ccc([N+](=O)[O-])cc1	14.72%	3.43%	4.45%	18.95%	5.76%	-12.12%
Cn1ncc2c(Nc3ccccc3Cl)nc(Nc3ccccc3Cl)nc21	12.86%	-3.35%	-7.44%	23.76%	8.17%	-4.25%
C=CCNC(S)=Nc1c(N)n(C)c(=O)n(C)c1=O	11.89%	5.83%	-15.58%	18.14%	8.36%	18.71%
O=C(NC1(N2CCOCC2)CC1)c1ccc(Cl)cc1	6.77%	-6.57%	-5.43%	3.34%	2.83%	-0.42%
O=C(Nc1ccc(C(=O)O)c(O)c1)c1ccccc1 [BENZOYLPAS]	-3.42%	-17.37%	4.17%	3.36%	6.26%	-5.98%
CCCCC(=O)N1CCCC(C)C1 (centres undefined)	12.48%	-11.97%	4.56%	-3.93%	4.76%	-4.37%
CCCN(CCC)c1ccc(/C=C/c2ccc3cc(OCC)ccc3n2)cc1	6.79%	8.69%	-3.61%	28.88%	-0.13%	-5.04%
COc1ccc(Br)c2c1C(=O)CC2	10.21%	-14.67%	12.53%	-2.44%	20.7%	-15.03%
CCN(CC)CCNc1c(C)cc(CO)c(Cl)c1C.O=S(=O)(O)NC1CCCCC1	5.65%	-16.4%	16.33%	7.45%	1.43%	-0.32%
O=C(c1ccc(Cl)nc1)c1cccs1	-3.15%	14.95%	-2.66%	4.42%	2.35%	-1.99%
CC(C)(C)c1ccc(OCC(=O)O)cc1	4.22%	-1%	10.46%	8.68%	8.84%	-1.59%
Cc1cc(=O)c2c(o1)C(=O)c1occc1C2=O	-16.99%	-9.35%	-16.26%	2.36%	7.04%	24.84%
Cc1cc(O)c(C(C)C)cc1NC(=O)Nc1cccc2ccccc12	-3.74%	-15.42%	2.96%	4.38%	8.57%	-2.63%
CCc1nc(N)nc(N)c1-c1ccc(N(C)Cc2ccccc2)c([N+](=O)[O-])c1	-14.23%	-5.52%	6.75%	5.93%	0.08%	-8.19%
COc1cccc(OCC(O)CN2CCN(c3ccc(Cl)cc3)CC2)c1 (centres undefined)	13.17%	4.14%	2.15%	0.79%	0.05%	-12.54%
CSc1ncc2ncn(C3OC(CO)C(O)C3O)c2n1 (centres undefined)	5.7%	9.73%	-9.56%	13.33%	3.06%	-1.46%
CCC(C)NC(=O)CC(C)C (centres undefined)	6.08%	-12.68%	19.94%	15.35%	-0.68%	-12.52%
Cc1nc(N)nc(Cl)c1CCC1OCCO1	7.04%	-8.91%	8.75%	6.29%	2.66%	-6.74%
